From PubChem BioAssay (NCATS)
Active and inactive are the calls of the source. Calls follow the shape of the dose curve; as a rule, active = well fitted curve in the direction sought with a large enough effect; inactive = no such curve, though single readings can be large or run the other way.

molecular target: Alpha-galactosidase (Coffea arabica) (UniProt Q42656); assay: Counterscreen for Glucocerebrosidase Inhibitors: qHTS Assay for Coffee Bean alpha-Galactosidase at pH 5.9 (AID 998); conditions: coffee bean alpha-galactosidase enzyme assay; series mostly up to 76.9 µM
Sequence (Q42656 whole entry, looked up): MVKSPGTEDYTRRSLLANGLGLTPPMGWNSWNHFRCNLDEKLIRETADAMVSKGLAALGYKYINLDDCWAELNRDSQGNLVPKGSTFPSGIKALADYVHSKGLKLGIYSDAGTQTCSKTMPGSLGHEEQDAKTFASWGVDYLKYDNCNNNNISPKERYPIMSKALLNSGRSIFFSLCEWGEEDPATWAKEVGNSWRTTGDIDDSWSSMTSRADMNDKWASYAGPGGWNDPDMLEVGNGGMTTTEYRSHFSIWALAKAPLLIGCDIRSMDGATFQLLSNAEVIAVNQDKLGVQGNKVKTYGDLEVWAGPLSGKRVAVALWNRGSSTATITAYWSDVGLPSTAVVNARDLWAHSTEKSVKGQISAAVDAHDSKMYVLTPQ
Procedure, shortened: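 Green coffee bean enzyme (2 nM) with 4-methylumbelliferyl alpha-D-galactopyranoside (80 uM) in 50 mM citric acid, 0.005% Tween-20, pH 5.9, 20 min at room temperature; compounds 0.7 nM–77 uM. Stopped at pH 10, fluorescence Ex365/Em440; Hill-fit AC50.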

Row | SMILES | outcome
1 | NCCCCCC(=O)O | inactive
2 | NC(N)=NC(=O)Cc1c(Cl)cccc1Cl | inactive
3 | CN1[C@@H]2CC[C@H]1CC(OC(c1ccccc1)c1ccccc1)C2 (stereo partly drawn) | inactive
4 | CC(=O)O[C@H]1C(=O)[C@@]2(C)[C@H]([C@H](OC(=O)c3ccccc3)[C@]3(O)C[C@H](OC(=O)[C@H](O)[C@@H](NC(=O)c4ccccc4)c4ccccc4)C(C)=C1C3(C)C)[C@]1(OC(C)=O)CO[C@@H]1C[C@@H]2O | inactive
5 | NCCCNCCSP(=O)(O)O | inactive
6 | CNC[C@H](O)c1cccc(O)c1 | inactive
7 | CN1CCC[C@@H]1c1cccnc1 | inactive
8 | CNCCCC12CCC(c3ccccc31)c1ccccc12 | inactive
9 | CCOC(=O)c1cnc2c(cnn2CC)c1NN=C(C)C | inactive
10 | CC(C)NNC(=O)c1ccncc1 | inactive
11 | CC(C)C(=O)c1c(C(C)C)nn2ccccc12 | inactive
12 | O=c1[nH]c(=O)n([C@H]2C[C@H](O)[C@@H](CO)O2)cc1Br | inactive
13 | CC(=O)Oc1cc(C(C)C)c(OCCN(C)C)cc1C | inactive
14 | N[C@@H](COP(=O)(O)O)C(=O)O | inactive
15 | NCCS(=O)(=O)O | inactive
16 | CC(C)Cc1ccc(C(C)C(=O)O)cc1 (stereo not drawn) | inactive
17 | O=C(O)CCCCCCCC(=O)O | inactive
18 | COc1ccc2cc([C@H](C)C(=O)O)ccc2c1 | inactive
19 | Nc1cc(=O)[nH]c(N)n1 | inactive
20 | C[N+](C)(C)CCCCCC[N+](C)(C)C | inactive
21 | C1COC(NC(C2CC2)C2CC2)=N1 | inactive
22 | CCn1nc(C(=O)O)c(=O)c2cc3c(cc21)OCO3 | inactive
23 | FC(F)(F)c1ccccc1-n1ccnc1 | inactive
